TPT1 inhibitor: inhibitors of Candida albicans tRNA 2'-phosphotransferase TPT1; recombinant caTPT1, FP RNA substrate dephosphorylation; AID 1962; actives 0.81% (n = 300,000); inhibition, % at 5 µM;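 active = inhibition above the mean of all tested compounds plus 3 SD, set per screening campaign, cut at about 24% in these data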
IDE cell activ: IDE (human) activation, cell-based; HEK cells, FAbeta-B cleavage, fluorescence polarization; 0% vehicle, 100% cell-free pure enzyme wells; activation, % at 5.96 µM; actives 0.073% (n = 340,000); AID 493087;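 active = activation above the mean of all tested compounds plus 3 SD, set per screening campaign, cut at about 17% in these data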
CRFBP-R2 agonist: CRF-BP/CRF-R2 complex agonism; HEK293 CRF-R2/CRF-BP, calcium dye fluorescence (FLIPR); percent of saturating CRF peptide response; activation, % at 13.2 µM; actives 0.46% (n = 350,000); AID 588473;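 active = activation of at least 50%, plus an integration ratio under a set limit after plate pattern correction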
IDE cell inh: inhibitors of human insulin-degrading enzyme in cells; P14735; HEK cells, FAbetaB cleavage, fluorescence polarization; inhibition, % at 5.59 µM; actives 0.41% (n = 320,000);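 active = percent inhibition above the average of all tested compounds plus 3 SD, set per screening campaign, cut at about 16% in these data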;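 also: IDE supplied by intact live HEK cells; FP after avidin binding of uncleaved biotin substrate so inhibition keeps polarization high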
HNF4A DNA FP: change in binding of human HNF4 alpha to DNA; activity change, % at 10 µM; HNF4a-FITC DNA binding, fluorescence polarization, 1 h; AID 1224865; P41235; actives 0.3% (n = 360,000); in the data active = activity change above about 30%, passing the limit was not always enough
Target sequence (P41235 whole entry, looked up): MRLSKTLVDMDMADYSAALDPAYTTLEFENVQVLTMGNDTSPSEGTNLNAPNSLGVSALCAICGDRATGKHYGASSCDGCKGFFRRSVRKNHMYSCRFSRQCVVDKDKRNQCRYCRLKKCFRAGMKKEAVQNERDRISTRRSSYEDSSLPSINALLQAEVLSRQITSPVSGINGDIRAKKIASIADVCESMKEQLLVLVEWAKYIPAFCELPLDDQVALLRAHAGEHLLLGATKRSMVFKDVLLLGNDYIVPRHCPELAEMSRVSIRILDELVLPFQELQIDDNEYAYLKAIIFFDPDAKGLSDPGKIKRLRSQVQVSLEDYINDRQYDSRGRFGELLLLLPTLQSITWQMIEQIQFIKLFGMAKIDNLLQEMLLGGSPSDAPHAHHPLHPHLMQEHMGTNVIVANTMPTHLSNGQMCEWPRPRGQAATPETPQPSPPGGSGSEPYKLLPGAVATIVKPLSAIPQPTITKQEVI
IDE inh confirm: cellular human IDE inhibition, confirmation; shares compounds with IDE cell inh; HEK cells, FAbetaB cleavage, fluorescence polarization; inhibition, % at 5.59 µM; actives 51% (n = 1,200);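 active = mean inhibition across triplicate wells above the cutoff set by the earlier primary insulin-degrading enzyme screen, cut at about 16% in these data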
HEK293 tox: counter-screen for IDE inhibitors: cytotoxicity in HEK cells; shares compounds with IDE cell inh; HEK293 cytotoxicity, ATP luminescence; inhibition, % at 5.59 µM; actives 28% (n = 1,200); AID 449730; in the data active = inhibition above about 22%
Large screens that a line does not name were inactive (follow-up assays come after a bar, where shown). Shown are actives, neighbours in structure and some others; about 1.4% of the full set was active somewhere.

CCOc1ccc(NC(=O)c2ccccn2)cc1	IDE cell inh 16.9 | IDE inh confirm inactive | HEK293 tox 26.6
COc1cc2c(cc1OC)CN(C(=O)COc1ccccc1[N+](=O)[O-])CC2	none
COc1ccc(-c2cc(-c3ccc(OC)c(OC)c3)n[nH]2)c(O)c1	IDE cell inh 17.4 | IDE inh confirm inactive | HEK293 tox inactive
C=CCn1c(COc2cccc(C)c2C)nnc1SCC(=O)N1CCN(c2ccccc2)CC1	IDE cell inh 27 | IDE inh confirm inactive | HEK293 tox 38
O=C(N/N=C/c1cccc(O)c1)c1ccc(COc2ccc3c(c2)CCC3)o1	IDE cell inh 18 | IDE inh confirm inactive | HEK293 tox inactive
N#Cc1ccsc1NC(=O)CCN1CCN(C(c2ccccc2)c2ccccc2)CC1	none
O=C(c1ccco1)N1CCN(c2ccc(Cl)cc2)CC1	none
COc1ccc(Nc2nc(-c3sc(C)nc3C)cs2)c(OC)c1	IDE cell inh 20.6 | IDE inh confirm inactive | HEK293 tox 62.2
Cc1ccc2[nH]c3c(NCCCN4CCCC4=O)ncnc3c2c1	IDE cell inh 17.9 | IDE inh confirm inactive | HEK293 tox inactive
COc1ccccc1NC(=O)N1CCN(c2ccc3nnc(-c4ccc(F)cc4)n3n2)CC1	IDE cell inh 17 | IDE inh confirm inactive | HEK293 tox inactive
O=[N+]([O-])/C=C/c1cn(Cc2ccccc2)c2ccccc12	none
Cc1ccc(S(=O)(=O)N(CC(=O)Nc2ccccc2C(=O)O)c2ccccc2C)cc1	none
CCOC(=O)c1c(C)n(-c2ccc(C)cc2)c2ccc(OCC(O)CNCC3CCCO3)cc12 (configuration not stated)	IDE cell inh 16.8 | IDE inh confirm inactive | HEK293 tox inactive
COc1cc(/C=N\NC(=O)c2ccc(-c3ccccc3)cc2)cc(Br)c1O	IDE cell inh 21.2 | IDE inh confirm inactive | HEK293 tox inactive
Cc1ccc(C(=O)C(OC(=O)CNC(=O)c2ccc(Cl)cc2)c2ccccc2)cc1 (configuration not stated)	IDE cell inh 17.4 | IDE inh confirm inactive | HEK293 tox inactive
CCOC(=O)N1CCN(c2ncnc3c2[nH]c2ccc(F)cc23)CC1	IDE cell inh 61.9 | IDE inh confirm 52.3 | HEK293 tox 58.5
CCOc1ccc(CN(C)C(=O)CNC(=O)c2ccc3ccccc3c2)cc1OC	IDE cell inh 16.8 | IDE inh confirm inactive | HEK293 tox inactive
O=c1[nH]c2cc(Br)cnc2nc1/C=C(\O)c1ccc(F)cc1	IDE cell inh 25.5 | IDE inh confirm 65.4 | HEK293 tox inactive
CC(=O)c1ccc(N2CCN(c3ccnc4cc(Cl)ccc34)CC2)cc1	IDE cell inh 25 | IDE inh confirm 18 | HEK293 tox 39
CCCCOCCCNc1ncnc2c1[nH]c1ccccc12	IDE cell inh 24.7 | IDE inh confirm inactive | HEK293 tox 72.8
COc1ccc(-c2cc(-c3ccccc3O)[nH]n2)cc1OC	none
COc1cc(C=C(c2nc3ccccc3s2)c2nc3ccccc3s2)ccc1O	IDE cell inh 27 | IDE inh confirm 59 | HEK293 tox inactive
Cc1ccsc1C(=O)N1CCN(C(=O)c2ccco2)CC1	none (no result: TPT1 inhibitor)
COc1ccccc1OCCNC(=O)CCNS(=O)(=O)c1ccc(C)cc1	none (no result: TPT1 inhibitor, IDE cell inh)
Cc1ccc(C(=O)NCC(=O)N(C)CC(=O)Nc2c(Cl)cccc2Cl)s1	none
COc1ccc(NC(=O)CN(C)C(=O)c2c(C)nn(Cc3ccccc3)c2C)cc1	none
Cc1ccc(CN2C(=O)N/C(=C\c3ccc(N4CCOCC4)cc3)C2=O)cc1	none
CC(=O)c1ccc(N(CC(=O)NC2CCCC2)C(=O)CNC(=O)c2cccs2)cc1	none
CCc1cc2c(SCC(=O)NC3CC3)ncnc2s1	none (no result: TPT1 inhibitor)
COc1cc(C)ccc1OCc1cc(C(=O)N2CCN(C3CCCCC3)CC2)no1	none
CC(C)(C)NC(=O)C(OC(=O)c1cccs1)c1ccc(F)cc1 (configuration not stated)	none

From PubChem
